# Compound activity deposited in PubChem by National Center for Advancing Translational Sciences (NCATS).
# Shown is part of a subset that was picked to be rich in hits.
# APE1 inh: qHTS Assay for Inhibitors of the Human Apurinic/apyrimidinic Endonuclease 1 (APE1); DNA repair nuclease/redox regulator APEX1 (Homo sapiens), P27695; recombinant APE1, TAMRA/BHQ-2 abasic DNA cleavage fluorescence; Potency, µM (doses to about 65.8 µM), for inactives: at the top dose activity change, negative = inhibition, actives largely listed as inhibitors; 350,000 tested, 0.35% active; AID 2517, 2012;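 also: plate controls were vehicle for no effect and reference inhibitor for full effect; nearly all actives have a fitted effect of over 55% in size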
# Target sequence (P27695 whole entry, looked up): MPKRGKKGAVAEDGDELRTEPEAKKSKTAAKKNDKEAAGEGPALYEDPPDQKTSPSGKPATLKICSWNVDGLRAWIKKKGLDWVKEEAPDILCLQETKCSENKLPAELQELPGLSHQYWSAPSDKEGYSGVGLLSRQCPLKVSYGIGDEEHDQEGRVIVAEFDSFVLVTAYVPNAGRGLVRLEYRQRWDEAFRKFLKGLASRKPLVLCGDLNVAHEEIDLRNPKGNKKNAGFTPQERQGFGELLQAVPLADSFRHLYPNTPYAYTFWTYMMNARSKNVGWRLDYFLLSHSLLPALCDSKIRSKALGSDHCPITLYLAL
#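 Enzyme (0.75 nM final) and test compound are incubated 15 min at room temperature before adding 50 nM quenched THF abasic-site duplex. Cleavage dequenches TAMRA, followed at 525/598 nm over three reads one minute apart.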
# BLM inh: qHTS Assay for Inhibitors of Bloom's syndrome helicase (BLM); RecQ-like DNA helicase BLM (Homo sapiens), P54132; recombinant BLM DNA unwinding, fluorescence dequenching; AID 2528, 2010; Potency, µM (titrated, usually from 56.1 µM), inactives show at the top dose activity change, negative = inhibition, most hits filed as inhibitors; 350,000 tested, 0.2% active;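 also: plate controls were vehicle for no effect and no enzyme for full effect; nearly all actives have a fitted effect of over 35% in size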
# PKM2 act: qHTS Assay for Activators of Human Muscle isoform 2 Pyruvate Kinase; Pyruvate kinase PKM (Homo sapiens), P14618; purified PKM2, Kinase-Glo ATP luminescence, activation; response scale: 0% is enzyme alone, no compound; Potency, µM (top dose mostly 57.5 µM), inactives show at the top dose activation, usual class: activators; 260,000 tested, 0.34% active; also: nearly all actives have a fitted effect of over 55% in size
#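 hPK-M2, >95% pure; 0.1 mM ADP / 0.5 mM PEP final; imidazole pH7.2 buffer w/ 7 mM MgCl2, 50 mM KCl; 1 h RT; Kinase-Glo lum. Intermediate enzyme activity for dual inhibitor/activator qHTS.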
# RECQ1 inh: qHTS Assay for Inhibitors of RecQ-Like Dna Helicase 1 (RECQ1); RECQ1 DNA unwinding, red fluorescence kinetic read; ATP-dependent DNA helicase Q1 (Homo sapiens), P46063; AID 2549, 2010; Potency, µM (highest dose often 57.3 µM), without a hit: top-dose activity, negative = inhibition, most hits filed as inhibitors; 240,000 tested, 0.54% active;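 also: plate controls were vehicle for no effect and no enzyme for full effect; nearly all actives have a fitted effect of over 30% in size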
#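 RECQ1T1 50 nM; forked duplex (20 bp + 30-nt ss tails) 200 nM, ATP 2 mM final; pH 8.0, 2 mM MgCl2, 2.5 ug/ml poly(dI-dC); 15 min compound preincubation; discontinuous kinetic read over 2 h at RT.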
# KDM4E inh: qHTS Assay for Inhibitors of Human Jumonji Domain Containing 2E (JMJD2E); Lysine-specific demethylase 4E (Homo sapiens), B2RXH2; JMJD2E catalytic domain, FDH-coupled NADH fluorescence (FDH is formaldehyde dehydrogenase); Potency, µM (series often up to 57.1 µM), for the others: top-dose activity change, negative = inhibition, hits mostly inhibitors; 230,000 tested, 1.6% active; AID 2147, 2009; active = well fitted inhibition curve with a large enough effect, not every such curve was filed as active; inconclusive = small, poorly fitted or top-dose-only effect, or another doubt; inactive = no such curve, though single readings can be large or run the other way;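 also: 0% = wells with enzyme and -100% = buffer wells without enzyme; nearly all actives have a fitted effect of over 50% in size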
# * hit, by the source's call; i = inactive; u = inconclusive; x = no result given; ! = a repeat was not active; [ ] = dose if it differs, or a comment. Unless noted, calls follow the shape of the dose curve; as a rule, active = well fitted curve in the direction sought with a large enough effect; inconclusive = small, poorly fitted or top-dose-only effect, or another doubt; inactive = no such curve, though single readings can be large; an effect the other way counts as inactive or inconclusive. Unless noted, % is scaled to controls: 0 for no effect and ±100 for the full control effect; potency is read from the fitted curve at half-maximal effect.
SMILES,APE1 inh,BLM inh,PKM2 act,RECQ1 inh,KDM4E inh
CC(C)(C)c1ccc(N2C[C@@H](COc3ccc(C(=O)O)cc3)CC2=O)cc1,-1%,2%,x,6%,x
CCOc1ccc(NC(=O)CSc2nc(NS(=O)(=O)c3ccc(C)cc3)cc(=O)[nH]2)cc1,13%,-10%,1%,x,x
COc1ccc(CNC(=O)C2=CCN(S(=O)(=O)c3ccc(C)cc3)CC2)cc1,u,-3%,14µM*,-6%,-12%
COc1cccc(NS(=O)(=O)c2ccc3c(c2)n(C)c(=O)c(=O)n3C)c1,0%,1%,1.1µM*,-7%,-3%
O=C(/C=C\NCC(=O)c1ccccc1)c1ccc2ccccc2c1,1%,-3%,-4%,1%,18µM*
COc1ccccc1C(c1nnnn1C(C)(C)C)N1CCN(C(=O)c2ccco2)CC1 (stereo not drawn),3%,-1%,2%,-5%,2%
CC[C@@H]1C(c2cccc(C)c2)=NN(c2ccc(Br)cc2)[C@H]1C(=O)N1CCOC1=O,-11%,-13%[75.6 µM],x,-14%,x
OC[C@@H](O)[C@H](O)[C@H](O)[C@@H](O)CO,11%,x,x,x,x
CCOc1ccc(S(=O)(=O)N(C(=O)c2ccco2)c2cc3sc(=O)oc3c3ccccc23)cc1,0%,-11%,23%,-5%,16µM*
CCCCS(=O)(=O)N1CCc2nc(-c3ccc(OC)cc3C)c3c(c2C1)CO[C@@H](c1ccccc1)C3,-6%[12.4 µM],-5%[12.4 µM],-5%[11.5 µM],i[11.5 µM],-5%[11.4 µM]
CC(C)C[C@H](NC(=O)[C@@H]1CCCN1C(=O)[C@H](Cc1ccccc1)NC(=O)[C@H](C)NC(=O)[C@H](CCC(=O)O)NC(=O)[C@H](C)NC(=O)[C@H](CO)NC(=O)[C@H](CCC(=O)O)NC(=O)[C@H](CC(=O)O)NC(=O)[C@H](CCC(=O)O)NC(=O)[C@H](C)NC(=O)CNC(=O)[C@H](CC(N)=O)NC(=O)[C@@H]1CCCN1C(=O)[C@H](Cc1ccc(O)cc1)NC(=O)[C@@H](NC(=O)[C@H](CCCCN)NC(=O)[C@@H](NC(=O)[C@@H]1CCCN1C(=O)[C@@H](N)CCCNC(=N)N)C(C)C)C(C)C)C(=O)N[C@@H](CCC(=O)O)C(=O)N[C@@H](Cc1ccccc1)C(=O)O,12%,4%,x,-5%,x
Oc1ccccc1/C=N/Nc1cc(N2CCCC2)nc(N2CCCC2)n1,-3%,u,9%,-4%,u
Cc1occc(=O)c1O,15%,6%,1%,-5%,16µM*
CC(C)C[C@@H](CC(=O)N[C@H](CC(=O)N[C@@H]1CCCC[C@H]1C(=O)N[C@H](CC(=O)N[C@@H](CCC(=O)O)CC(=O)O)Cc1c[nH]c2ccccc12)C(C)C)NC(=O)[C@@H]1CCCC[C@H]1N,-4%,7.1µM*,x,-7%,-7%
Brc1ccc(N/N=C(/N=Nc2nn[nH]n2)c2ccccc2)cc1,-2%,2%,-54%,-6%,25µM*
C=CCN1CCc2c(cc(O)c(O)c2Cl)C(c2cccc(C)c2)C1 (stereo not drawn),0%,-3%,u,-8%,14µM*
COc1cc(NC2CCCCC2O)c2nc(-c3ccc(Cl)cc3)ccc2c1 (stereo not drawn),12%,-24%,-6%,-18%,22µM*
C=CCN(c1ccccc1)S(=O)(=O)c1cccc(C(=O)Nc2ccncc2)c1,7%,x,x,x,x
Nc1nnc(CC(=O)N/N=C\c2cc([N+](=O)[O-])ccc2O)s1,2%,4%,-4%,-6%,14µM*
CCCc1nc2ccccc2c(=O)n1/N=C/c1ccccc1O,15%,-2%,-6%,i,32µM*
Cc1cc(C)n(-c2nc3ccccc3nc2N2CCN(S(=O)(=O)c3ccc(F)c(C)c3)CC2)n1,2%,1%,10µM*,i,-3%
CC(C)(C)n1ncc2c(=O)n(Cc3cc(C(F)(F)F)ccc3Cl)cnc21,1%,x,x,x,x
Oc1ccc(/C=N/N2CCN(C3c4ccccc4-c4ccccc43)CC2)cc1O,-1%,-11%,u,-22%,16µM*
O=C(NCc1ccccn1)C1(C(F)(F)F)CC(CCCO)CCCO1 (stereo not drawn),1%,1%,x,9%,x
O=C(NCC(O)CO)c1c(I)c(C(=O)NCC(O)CO)c(I)c(N(CCO)C(=O)CO)c1I (stereo not drawn),2%[21 µM],x,x,x,x
SMILES,APE1 inh,BLM inh,PKM2 act,RECQ1 inh,KDM4E inh
Cc1ccn2c(Nc3c(C)cccc3C)c(-c3ccc(Cl)s3)nc2c1,x,-9%,x,x,x
O=C(c1ccccc1)N1CCC(c2nc(-c3ccc(S(=O)(=O)N4CCOCC4)cc3)no2)CC1,-1%,-4%,2%,i,2%
Cc1cc(C)c(S(=O)(=O)NCC(c2ccc(N(C)C)cc2)N2CCc3ccccc32)c(C)c1 (stereo not drawn),x,-9%,x,x,x
COc1ccc2c(c1OC)C(=O)OC2CC(=O)c1ccc(O)c(O)c1 (stereo not drawn),-2%,1%,-3%,-3%,14µM*
O=c1cnc2cncnc2n1Cc1ccccc1,-8%,-12%,x,-3%,x
NS(=O)(=O)c1cccc2c1c([N+](=O)[O-])cc1[nH]c(=O)c(=O)[nH]c12,1.6µM*,-5%,x,1.4µM*!,-27%
CC(C)COc1ccc(C(=O)Nc2onc3c2CCCC3)cc1,x,-2%,x,x,x
O=C(O)c1cc(-c2ccco2)nc2ccccc12,25µM*,-9%,7%,-25%,u
CSCC[C@H](NC(=O)[C@@H]1CCCN1C(=O)[C@H](CCCN=C(N)N)NC(=O)[C@H](CC(C)C)NC(=O)[C@@H]1CCCN1C(=O)[C@@H](NC(=O)[C@@H](N)CCC(N)=O)C(C)C)C(=O)N[C@H](C(=O)N[C@@H](Cc1ccc(O)cc1)C(=O)N[C@@H](CCCCN)C(=O)O)[C@@H](C)O,-2%,3%,x,4%,x
